# Compound activity (PubChem BioAssay)
# Only a sample is shown.
# aSyn UTR act = Activators working through SNCA 5'UTR binding (MLPCN); alpha-synuclein 5'UTR reporter, activators screen; activity score, % (tested at 7.5 µM), hits read low; 300,000 compounds, 7.1% hits; in the data active = activity score below about -60%
# Active calls of the source: *.
SMILES,aSyn UTR act
Cc1cc(CNC(=O)Cc2c(F)cccc2Cl)nn1C,-72*
COC(=O)C1CCN(C(=O)c2ccc3nc(-c4cccc(OC)c4)oc3c2)CC1,-136*
Cc1ccsc1/C=C1\CCC(C2CCCC2)C1=O (stereo not given),-163*
Cc1ccc(N(C(=O)c2cc3ccccc3oc2=O)C2C=CS(=O)(=O)C2)cc1 (stereo not given),-107*
COc1ccc(-c2ccc3oc(-c4ccsc4)cc3c2)cc1,-140*
CCOC(=O)CC(=O)CSc1ncnc2c1cnn2-c1ccccc1,-105*
Cn1c(NC(=S)Nc2ccccc2)nc2ccccc21,-99*
Cc1ccc(C)c(NC(=O)c2ccccn2)c1,-72*
CCCOc1ccc2cc(-c3ccccn3)c(=O)oc2c1,77
CC1=C[C@@H](C)[C@@H](c2ccc(C(F)(F)F)cc2)OC1=O,-63*
C/C(=N\Nc1nc2ccccc2c(=O)n1O)c1ccco1,-119*
Oc1ccc(/C=N/n2cc(-c3ccccc3)[nH]c2=S)cc1,-92*
O=C(NC(=S)Nc1cccnc1Cl)c1ccc(Cl)cc1,-154*
COc1cc(C=O)ccc1OCc1ccc(Cl)nc1,-106*
C(=C\c1nc(N2CCCCCC2)c2ccccc2n1)/c1ccccc1,-71*
O=C(Nc1ccccc1F)c1ccc2ncsc2c1,-175*
CCC(=O)Nc1nc2ccccc2n1Cc1ccc(C)cc1,77
Cc1nc2ccc(NC(=O)c3ccco3)cc2s1,-90*
COc1ccsc1C(=O)Nc1ccc(F)cc1F,-69*
CC1CCC(NC(=O)C(=O)Nc2ccc3c(c2)OCO3)CC1 (stereo not given),-114*
Cc1ccc(C(=O)n2c(N)nc3ccccc32)cc1,81
CSc1ccccc1OCc1cc(C(=O)N(C)Cc2ccc(C)o2)no1,-123*
O=c1c2ccccc2nnn1CSc1ccccc1F,-98*
CCC1CCCCN1c1nc(-c2cccc(OC)c2O)nc2ccccc12 (stereo not given),-98*
Cc1cc(/C=C2\SC(=S)NC2=O)c(C)n1-c1ccc(O)cc1,-68*
SMILES,aSyn UTR act
C=C(C)C1Cc2cc3ccc(=O)oc3cc2O1 (stereo not given),-65*
O=C(Cc1ccc(-c2ccccc2)cc1)Nc1ccccn1,-118*
COC(=O)Cn1c(C)nc2c(sc3nc(C)cc(C)c32)c1=O,-76*
Cc1ccc2ccc3ccc(C)nc3c2n1,72
CSc1ccc(C2c3[nH]c4ccccc4c3CCN2C(=O)c2ccnn2C)cc1 (stereo not given),-166*
CC(C)c1nc2sc3c(NCc4ccco4)ncnc3c2c2c1COC(C)(C)C2,71
Cc1cc(C(=O)N2CCN(c3cccc(Cl)c3)CC2)c(C)o1,-137*
C=CCn1c(SCC(C)=O)nc2scc(-c3ccc(C)o3)c2c1=O,-150*
Cc1cc(NCC2CCCCC2)nc2ccccc12,-69*
CC(=O)Nc1ccc(-c2csc(Nc3ccc(Cl)cn3)n2)cc1,-127*
COc1ccccc1N1CCN(S(=O)(=O)CCNC(=O)c2cc(OC)c(OC)c(OC)c2)CC1,61
Cc1nc2cc(NC(=O)N3CCC(c4ccccc4)C3)ccc2n1C (stereo not given),-104*
COc1ccc(C(=O)NNC(=O)c2cccc(F)c2)cc1,-82*
CCN(CC)C(=O)Oc1ccc2c(=O)c(-c3ccccc3)coc2c1,-90*
COc1ccc(N(C)C(=O)c2ccc3c(Cl)c4c(nc3c2)CCCC4)c(OC)c1,-88*
CCCC(=O)Nc1nc(-c2ccc(Cl)s2)cs1,-114*
Cn1c(SCc2ccc(C(=O)Nc3nccs3)cc2)nnc1-c1ccccc1,-103*
COc1ccc2c(c1)sc(N)[n+]2Cc1cc(C)cc2cccnc12,114
CCOC(=O)c1cnc(SCc2cccc(C)c2)nc1N,-89*
CC(C)(C)c1ccc(C(=O)c2c[nH]c(C(=O)O)c2)cc1,-102*
COc1cc(OC)cc(C(=O)Nc2ccc(N3CCN(C(=O)c4cccs4)CC3)cc2)c1,-180*
Cc1cccc(NC(=O)C(=O)NCc2ccccn2)c1,-70*
COc1ccc(Cl)cc1C(=O)O/N=C(\N)c1ccc(Cl)cc1,-267*
O=C(C1=NNCC1c1ccccc1)C1OC1c1ccccc1 (stereo not given),-83*
COc1cccc(-c2nc3ccc(C(=O)NC(C)Cc4cccnc4)cc3o2)c1 (stereo not given),-130*
SMILES,aSyn UTR act
Cc1ccc(NC(=O)Nc2ccc3c(c2)OCO3)nc1,-193*
Cc1ccc(-c2cnc(-c3ccncc3)o2)cc1,-157*
O=C(CCc1nnc(C2CCCCC2)o1)N1CCN(c2ccccc2F)CC1,-112*
Fc1cccc2sc(Nc3nc4ccccc4s3)nc12,-309*
CCn1c(SCC(=O)Nc2ccc(C(C)=O)cc2)nc2ccccc21,-70*
CCN(CC)CCn1c(=N)n(CC(=O)c2ccc(C)cc2)c2ccccc21,-125*
CCOc1ccc(C(=O)NC(=S)Nc2ccccn2)cc1[N+](=O)[O-],-104*
